Compounds with a hit are over-represented: about 3.5% of the library has one in this group of screens.
Autofluor counter: compound fluorescence in toxin protease inhibitor counterscreen | compound autofluorescence counterscreen, microsphere flow cytometry; active compounds read high | fluorescence intensity (test concentration not listed) | hit rate 3.1% among 360,000 | AID 624483; in the data active means fluorescence intensity above about 16000; inconclusive means no clear call, values can overlap the other calls
BoNT F protease: inhibitors of Botulinum neurotoxin F light chain protease. inhibition, % at 10 µM. hit rate 0.22% among 360,000. Multiplex microsphere protease cleavage assay, flow cytometry; in the data active means inhibition above about 35%, passing the limit was not always enough; inconclusive means no clear call, values can overlap the other calls; further: plate controls were buffer without enzyme for full effect and enzyme alone for no effect
BoNT-A LC inh2: BoNT A light chain protease inhibition | multiplex microsphere protease substrate cleavage, flow cytometry | inhibition, % at 10 µM | hit rate 0.17% among 360,000 | AID 588499; further: plate controls were buffer without enzyme for full effect and enzyme alone for no effect
Anthrax LF inh2: anthrax lethal factor protease inhibition; P15917; multiplex microsphere protease cleavage assay, LF; inhibition, % at 10 µM; hit rate 0.12% among 360,000; further: plate controls were buffer without enzyme for full effect and enzyme alone for no effect
Numbers without * were called inactive; u = inconclusive. Unless noted, no stated cut-off is given here; in the data, active means inhibition above about 30%; inconclusive means no clear call, values can overlap the other calls; inactive means below that.

SMILES	Autofluor counter	BoNT F protease	BoNT-A LC inh2	Anthrax LF inh2
Cc1ccc(S(=O)(=O)N2CCC(C(N)=O)CC2)cc1[N+](=O)[O-]	3086	0.6	1.3	2.3
Fc1ccc(CNn2cnnc2SCc2ccc(F)cc2)cc1	6004	0.9	0.9	14.3
Cc1ccccc1OCCN1C(=O)NC2(CCc3ccccc32)C1=O (stereo not given)	20031*	0.8	0.9	0.3
Cc1ccc(C(=O)Nc2nc3ccccc3s2)s1	22825*	-1.4	-0.8	-0.9
CC(C)(Oc1cccc2ccccc12)C(=O)O	17702*	-6.5	-2.5	-2.8
CC1C(=O)N(Cc2cn(CCC3OCCCO3)nn2)CCS(=O)(=O)N1Cc1ccc(-c2ccncc2)cc1 (stereo not given)	2973	2.9	0.0	-8.3
COC(=O)NC1CSCC1OC(=O)c1ccc(Br)cc1 (stereo not given)	22183*	1.5	u	-2.9
O=C(Nc1ccc(C(=O)NCCCN2CCN(c3ccc(F)cc3)CC2)cc1)C1=CSCCO1	4199	-7.6	0.7	-5.0
O=C1CC(N2CCOCC2)C(=O)N1c1ccccc1Cl (stereo not given)	9180	-0.6	-0.9	-0.6
Cc1nnc(SCc2cccc(CSc3nnc(C)s3)c2)s1	3886	2.9	0.3	1.6
COc1ccccc1N1CCN(C(=O)C(Cc2ccccc2)NC(=O)C2CCCCC2)CC1 (stereo not given)	25307*	-6.1	-4.1	-1.6
Cc1ccccc1-n1c(=O)cc(N2CCc3ccccc3C2)[nH]c1=O	19487*	11.0	8.5	-15.2
Cc1occc1C(=O)O/N=C(\N)c1ccc(Cl)cc1	3942	40.0*	-1.1	4.6
Cc1ccccc1CN1CCCNC1=O	10623	0.1	0.8	-2.4
O=C(/C=C/c1c(Cl)cccc1Cl)NCCCn1ccnc1	4553	-13.7	-0.7	-5.3
O=C(Nc1ccc(NC(=O)c2cccnc2Cl)cc1)c1cccc(Cl)c1	3599	-9.9	-3.3	1.5
Cc1cccc(N=Nc2c(N)n[nH]c2-c2ccc(Cl)cc2)c1	20404*	-2.4	0.6	-6.3
CSc1ccc(S(=O)(=O)N2CCC(C(=O)Nc3ccccc3C(F)(F)F)CC2)cc1	3612	-22.2	-1.1	3.7
Cc1ccc(C)c(OCCCN2CCCC2)c1	21161*	0.3	-0.8	-0.4
COc1ccc(Cl)cc1NC(=O)CSc1nc2[nH]ncc2c(=O)[nH]1	3178	-11.0	-0.6	-1.0
CCn1c(COc2ccc(C)cc2)nnc1SCC(=O)Nc1cc(OC)ccc1OC	22615*	2.9	0.8	-4.7
O=C(NCCc1ccccc1)c1ccc(-n2cnnn2)cc1	16633*	-4.9	u	-1.9
CCCOc1ccc(C(F)(F)F)cc1NC(=O)C1CC(=O)N(Cc2ccco2)C1 (stereo not given)	3420	-2.6	-0.1	4.2
COc1ccc(Cn2cnc3c([N+](=O)[O-])c(C)c(C)cc32)cc1	25028*	-4.3	-2.6	-6.6
Cc1cc(C)cc(C(=O)NCCC(=O)N2CCC3(CC2)NCCc2[nH]cnc23)c1	5814	2.0	-0.8	-3.7
SMILES	Autofluor counter	BoNT F protease	BoNT-A LC inh2	Anthrax LF inh2
CNC(=O)COc1ccccc1C(=O)Nc1ccc2c(c1)oc1ccccc12	16632*	-5.0	-0.9	-0.8
O=C(C[n+]1cc(Br)cc2ccccc21)c1ccccc1	6295	33.9	100.3*	46.4*
COc1ccccc1OCC(O)Cn1c(=N)n(Cc2ccccc2)c2ccccc21 (stereo not given)	24188*	-1.3	-0.6	-2.3
O=C(Nc1ccc2c(c1)OCO2)c1cccc(S(=O)(=O)N2CCCC2)c1	21861*	-0.3	2.3	-6.8
C=CCN1C(=O)C2(/C(=C(\O)c3ccc4c(c3)OCCO4)C(=O)C(=O)N2CCCOC)c2ccccc21 (stereo not given)	23166*	-2.2	0.2	-0.4
COC(F)(C(=O)Nc1ccc2c(c1)C(=O)NC2=O)C(F)(F)F (stereo not given)	22859*	1.9	1.2	2.6
Cc1ccc(OCCC(=O)OCC(=O)N2CCN(S(=O)(=O)c3ccc(C)cc3)CC2)cc1	26716*	-127.2	-82.8	-19.5
CC(C(=O)NCC1(c2ccccc2)CCCC1)N1CCOCC1 (stereo not given)	23756*	-0.5	-1.2	-0.4
Cc1ccc(NC(=O)N2CCC(C(=O)NCCC3=CCCCC3)CC2)cc1	16684*	-3.2	-0.4	-3.4
CCCn1c(SCC(=O)N2c3ccccc3CC2C)n[nH]c1=O (stereo not given)	5704	-0.7	-0.4	0.2
Cc1cc(NS(=O)(=O)c2ccc(NC(=O)COc3ccccc3Cl)cc2)no1	24447*	-8.8	-3.6	-4.4
Cc1nn(CCC(=O)NNC(=S)Nc2ccccc2)c(C)c1Br	2571	-3.8	-0.2	-2.3
COc1cc(CN2C[C@@H](CO)O[C@@H](n3cnc4c(N(C)C(C)C)ncnc43)C2)cc(OC)c1OC	4012	1.0	-0.2	-5.3
c1ccc(CCCN2CCN(CCOC(c3ccccc3)c3ccccc3)CC2)cc1	5680	2.0	-0.4	-1.0
CCn1c(=O)c(C(=O)NCc2ccccc2)c(O)c2ccccc21	3293	6.6	-1.3	47.9*
CC(=O)N1c2ccc(S(=O)(=O)N3CCCCC3)cc2CC1C(=O)NCc1cccc(Cl)c1 (stereo not given)	4651	0.3	1.0	-1.0
CCc1cc2c(=O)c(-c3nc4ccccc4n3C)c(C)oc2c(CN2CCN(CCO)CC2)c1O	7081	-3.9	-0.1	-2.8
O=C1CCC2(CCCCC2)N1	3943	-1.4	0.3	-0.8
CC(C)(C)NC(=O)CSc1nc2ccc(Nc3nc(N4CCOCC4)nc(N4CCOCC4)n3)cc2s1	2655	2.4	-0.2	-2.3
CCOCCCn1c(SCC(=O)NCc2ccco2)nc2c(sc3ccccc32)c1=O	9584	5.6	-0.2	-11.2
CCc1c(C)nc(N)nc1N1N=C1SC	5437	-1.3	-0.6	2.7
Cc1cc(C)cc(NC(=O)N2CCC(c3nc4ccccc4o3)CC2)c1	20562*	-2.7	-1.7	-1.2
CCCc1cc(=O)oc2cc(OCC(=O)NC3CC(C)(C)NC(C)(C)C3)ccc12	4131	-3.0	0.0	1.1
Cc1ccc2c(c1)N(CC(=O)c1cccc(Cl)c1)C(=O)C(C)O2 (stereo not given)	23986*	-1.7	-1.9	-3.5
CCOC(=O)c1ccc(NC(=O)N2CCCCC2)cc1	3015	-5.6	0.2	0.1
SMILES	Autofluor counter	BoNT F protease	BoNT-A LC inh2	Anthrax LF inh2
CCN(CCCNC(=O)c1c(C)cc(=O)oc1C)c1cccc(C)c1	22991*	1.6	1.2	-7.0
COc1ccc(CCN2CC34C=CC(O3)C(C(=O)NCc3ccccc3Cl)C4C2=O)cc1OC (stereo not given)	3126	-6.5	-0.5	-2.5
O=C(NCCc1ccncc1)Nc1ccc(Cl)c(Cl)c1	4445	1.8	-0.8	-5.7
COc1ccc(CNS(=O)(=O)c2ccc3oc(C(=O)O)c(C)c3c2)cc1	7977	-1.7	-0.1	-2.5
CCOc1ccccc1NC(=O)CSc1nnc(-c2ccccn2)n1Cc1ccco1	5745	-11.5	0.3	-7.2
CC(=O)NCCOC(=O)Nc1cccnc1	5709	-3.2	0.5	-0.1

High-throughput results as filed in PubChem.
